In PubChem BioAssay (NCI):
The panel holds about 79,000 compounds, 15% with a hit somewhere; the sample as a whole holds those more often. Unmarked numbers belong to inactive results. Calls of active or inactive are those of the source. Rule as the data show it: active = growth inhibition above about 70%; inactive = the rest.

Tests used:
[1] = NCI Yeast Anticancer Drug Screen. Data for the rad50 strain (AID 155);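 also: 0% = growth of vehicle-only cultures of the same strain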; conditions: S. cerevisiae rad50 strain growth inhibition; at 50.0 µM; stronger effect = higher value
Method in brief: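 DNA repair mutant yeast, compound exposure, growth read-out; inhibition is taken relative to vehicle.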

[2] = NCI Yeast Anticancer Drug Screen. Data for the mec2-1 strain (AID 157); conditions: S. cerevisiae mec2-1 strain, at 50.0 µM, stronger effect = higher value
Method in brief: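 Compounds were applied to mec2-1 yeast cells. Their growth was then compared with that of vehicle-treated cultures to give growth inhibition.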

[3] = NCI Yeast Anticancer Drug Screen. Data for the sgs1 mgt1 strain (AID 161);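 also: 0% = growth of cultures given vehicle only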; conditions: S. cerevisiae sgs1 mgt1 strain, at 50.0 µM, stronger effect = higher value
Method in brief: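 Growth of a repair-deficient yeast mutant was monitored after compound treatment and expressed as inhibition relative to vehicle-treated cultures.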

[4] = NCI Yeast Anticancer Drug Screen. Data for the cln2 rad14 strain (AID 165);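 also: 0% = growth equal to vehicle treated cultures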; conditions: S. cerevisiae cln2 rad14 strain, at 50.0 µM, stronger effect = higher value
Method in brief: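 Strain: cln2 rad14 yeast, altered in cell cycle control and DNA damage repair. Read-out: growth inhibition vs vehicle.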

[5] = NCI Yeast Anticancer Drug Screen. Data for the bub3 strain (AID 167); conditions: S. cerevisiae bub3 mutant strain, at 50.0 µM, stronger effect = higher value
Method in brief: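 In this screen, a yeast mutant lacking normal mitotic checkpoint function is challenged with compound. Relative growth versus vehicle gives the inhibition value.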

[6] = NCI Yeast Anticancer Drug Screen. Data for the mlh1 rad18 strain (AID 175); conditions: S. cerevisiae mlh1 rad18 strain growth inhibition; at 50.0 µM; stronger effect = higher value
Method in brief: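 A repair-deficient yeast strain is exposed to test compound, and growth is scored relative to vehicle-treated controls.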

Row | SMILES | growth inhibition [1] | growth inhibition [2] [%] | growth inhibition [3] [%] | growth inhibition [4] [%] | growth inhibition [5] [%] | growth inhibition [6] [%]
1 | CN(C)C(=O)Nc1cccc2nsnc12 | 12.4% | -2.75 | 11 | -50.5 | -5.95 | 29.6
2 | O=C(O)C(SSC(C(=O)O)(c1ccccc1)c1ccccc1)(c1ccccc1)c1ccccc1 | 71.8% (active) | 21.5 | 54.6 | 36 | 12 | 38
3 | COc1cc(\C=N/N=C/C=C/c2ccccc2)cc(OC)c1OC | 0.55% | 42.3 | 7.95 | -10.7 | 38.4 | 15.5
4 | CCc1cccc(C)c1NC(=S)NC(=O)c1ccccc1C(=O)NC(=S)Nc1c(C)cccc1CC | 12.3% | 7.7 | 0.95 | 20.9 | 11.8 | 20.4
5 | CCCn1cnc2c(SCC(=O)O)nc(N)nc21 | -33.3% | -18.9 | -24.4 | -26.1 | -22.1 | -8.9
6 | O=C(NC(Cc1c[nH]c2ccccc12)C(=O)O)C(=O)c1c[nH]c2ccccc12 (stereo unspecified) | -9.9% | -14.6 | 27.5 | 0.9 | 15.2 | 4.2
7 | COc1ccc(C(=O)N/N=C/c2cccc3ccccc23)cc1 | -3% | 36.5 | 13 | -23.1 | 43.8 | 33.6
8 | C[N+](C)(C)C12CCCCCC1SC2 (stereo unspecified) | 15.6% | 6.7 | 9.55 | -26.6 | -16.1 | 5.1
9 | O=C1CCSSCCC(=O)Nc2ccccc2N1 | -36.4% | -42.5 | -14.8 | -9.55 | -18.1 | -15.6
10 | CCN(CC)CCC(=O)N1CCc2c([nH]c3ccccc23)C1c1cccnc1 (stereo unspecified) | -26.9% | -18.9 | -3.95 | -6.7 | -0.1 | -28.2
11 | Cc1cccc(C2=NC(=C3CCCCC3)C(=O)O2)c1 | 4.5% | 6.6 | 5.8 | 12.2 | 4 | 20.9
12 | CS(=O)(=O)Nc1ccc2ccccc2c1 | -33.8% | 18.8 | -22.5 | 5.1 | -3.05 | -3.7
13 | Cn1c(=O)c2c(nc(OC3CCCCC3)n2C)n(C)c1=O | 14.1% | -1.3 | 29.4 | 26.1 | 57.5 | -2.95
14 | CC(C)N(C(=O)C12C3C4C5(C(=O)O)C(C1C35I)C42C(=O)O)C(C)C (stereo unspecified) | -5.25% | 11.1 | -13.3 | 13.7 | -10.4 | -4.1
15 | NC(=O)CC(Nc1ncc2c(n1)-c1ccccc1OC2)C(=O)O (stereo unspecified) | 37.6% | -16.4 | -10.5 | 9.95 | -45.8 | -53.8
16 | CC(C)C(C)(O)c1ccccc1 (stereo unspecified) | -3.15% | -28.8 | 5.35 | -10.9 | 0.35 | 0.9
17 | O=C(O)C1CCCN1/N=C/c1cccc([N+](=O)[O-])c1 (stereo unspecified) | -11.1% | -1.3 | 9.1 | -5.4 | 24.6 | -11.3
18 | CC(=O)[O-].O=S(=O)(Nc1ncccn1)c1ccc(N=Cc2ccccc2O)cc1.O=S(=O)(Nc1ncccn1)c1ccc(N=Cc2ccccc2O)cc1.[Co+2] | 25.4% | 23.2 | 26.6 | 27.7 | 32.2 | 25.1
19 | c1ccc(-c2ccc3c4ccccc4ccn23)cc1 | 9.2% | -4.1 | 8.9 | 17.7 | 12.7 | 23.9
20 | CC(C)=C1CCC(CN2CCCC2)C1=O (stereo unspecified) | 20.1% | 13.4 | 17.4 | 19.2 | 6.2 | 23.6
21 | COc1ccc(CC#N)c(OCc2ccccc2)c1 | 2.35% | 8.3 | -10.2 | 3.55 | 1.8 | -17.5
